Marburg entry: Marburg virus entry inhibition. AID 720532. 18,000 tested, 6.5% active. Marburg virus pseudotype entry/binding inhibition, cell-based. Potency, µM (titrated, usually from 49.2 µM), for the others: at the top dose activity change, negative = inhibition, most hits filed as inhibitors
LASV entry inh: inhibitors of Lassa virus binding or entry into cells; 18,000 tested, 4.1% active; Potency, µM (highest dose often 49.2 µM), without a hit: at the top dose activity change, negative = inhibition, most hits filed as inhibitors; Lassa virus pseudotyped entry inhibition, cell-based qHTS
* = called active by the depositor; ? = inconclusive; / = not tested or not shown; ! = a repeat was not active; [ ] = remark or other dose. In the library only some 7.1% were active in any assay of this set; here they are far more common. Calls follow the shape of the full dose curve; tested in HEK293 cells. % is scaled to controls: 0 for no effect and ±100 for the full control effect; potency is read from the fitted curve at half-maximal effect.

SMILES	Marburg entry	LASV entry inh
C(=C\c1ccccc1)/CN1CCN(CCOC(c2ccccc2)c2ccccc2)CC1	8.9µM*	32µM*
COC[C@H]1CCCN1[C@H]1C[S+](=O)([O-])N[C@H]1COCc1ccccc1	36%	16%
COC(=O)CC=C[C@H](C)[C@@H](OCc1ccccc1Br)C(C)C	14%[8.59 µM]	/
COc1cc(Nc2c(C#N)cnc3cc(OCCCN4CCN(C)CC4)c(OC)cc23)c(Cl)cc1Cl	7.1µM*	?
C=CCO[C@@H](Cn1ccnc1)c1ccc(Cl)cc1Cl	-5%[17.8 µM]	-1%[17.8 µM]
COc1cccc2c1C(=O)c1c(O)c3c(c(O)c1C2=O)C[C@@](O)(C(=O)CO)C[C@@H]3O[C@H]1C[C@H](N)[C@H](O)[C@H](C)O1	0.28µM*!	20µM*!
CC(=O)Nc1c(N)[nH]c(=O)n(C)c1=O	-3%	4%
CCOc1ccc(C(=O)OCCN(CC)CC)cc1	-7%	-11%
C[N+](C)(C)CCOC(=O)C(O)(c1ccccc1)c1ccccc1	-10%	-17%
COc1cccc(CO[C@H]2C=C[C@@H](c3ccccc3)O[C@H]2COC(C)=O)c1	8%[8.59 µM]	0%[8.59 µM]
CCCCCC(=O)N1C[C@H](O)[C@@H](n2cc(C3CC3)nn2)C[C@H]1c1ccc(Cl)cc1	-8%	0%
COc1cccc([C@@H]2Oc3ccc(OC)cc3C(=O)[C@@H]2OC(=O)N[C@H]2CCCc3ccccc32)c1	16%[8.59 µM]	23%[8.59 µM]
CN1CCN(CCCN2c3ccccc3Sc3ccc(Cl)cc32)CC1	10µM*	20µM*!
COc1ccc2c(c1)O[C@H](c1ccc3c(c1)OCO3)[C@@H](OC(=O)NS(=O)(=O)c1ccc(F)cc1)C2=O	8%	3%
CC(=O)OCOC(=O)CN(CC(=O)OCOC(C)=O)c1ccccc1OCCOc1ccccc1N(CC(=O)OCOC(C)=O)CC(=O)OCOC(C)=O	16µM*	?
CC1=C(/C=C/C(C)=C/C=C/C(C)=C/C=C/C=C(C)/C=C/C=C(C)/C=C/C2=C(C)C[C@@H](O)CC2(C)C)C(C)(C)C[C@H](O)C1	9%	28µM*
CCC[C@H]1CN(c2ccccc2)C(=O)[C@H]1CC(=O)Nc1ccc(OC)cc1	4%	11%
CCN1C(=NCCc2ccccn2)NC(c2cccs2)C(C(=O)OC)=C1C (centres undefined)	?	0%[8.59 µM]
CCN1C(=NCc2cccc(C(F)(F)F)c2)NC(c2cccc(F)c2)C(C(=O)OC)=C1C (centres undefined)	36%[8.59 µM]	12%[8.59 µM]
COC1=CC(=O)C(C(=O)c2ccccc2)=CC1=O	10%	-4%
NC(=O)c1ccc2c(-c3ccnc(NCCCO)n3)c(-c3ccc(F)cc3)nn2c1	?	-17%
CC(C)[C@@H]1CC[C@@H](C)C[C@H]1OC(=O)c1ccccc1O	-13%	-10%
COc1ccc(COC(=O)NN=C2C[C@@H](O)[C@@H](O)[C@@H]3[C@H]4C(=O)N(C[C@@H]5CCCO5)C(=O)[C@@H]4CC[C@H]23)cc1	?	0.6µM*
CC(=O)[C@]12C[C@@H]3CCN(C(=O)N[C@@H]1c1ccccc1)[C@@]32C	?	-18%[8.59 µM]
CN1CCC(=C2c3ccccc3CCc3cccnc32)CC1	-25%	-5%
SMILES	Marburg entry	LASV entry inh
COC(=O)[C@@H]1[C@@H](c2ccccc2)NC(=O)N(Cc2ccccc2)[C@@H]1C	-5%[8.59 µM]	5%[8.59 µM]
CNc1ccc2oc(C[C@@H]3OC4(CC[C@@H]3C)O[C@H](C(C)C(=O)c3ccc[nH]3)[C@H](C)C[C@H]4C)nc2c1C(=O)O (some centres undefined)	5.6µM*	?
O=C(Nc1ccccc1)c1cc([N+](=O)[O-])ccc1Cl	?	-25%
CCC=CCCC(OC(=O)c1ccc(Br)cc1)C1=CCCCC1=O (centres undefined)	62%[8.59 µM]	7%[8.59 µM]
CCCC(=O)O[C@]1(C(=O)CO)CC[C@H]2[C@@H]3CCC4=CC(=O)CC[C@]4(C)[C@H]3[C@@H](O)C[C@@]21C	-5%	-2%
COc1cccc(-c2nc3cc4c(cc3cc2CN(C(=O)c2cccs2)C2CC2)CCC4)c1OC	?	13µM*
Cc1cc(-c2ccco2)cc(C)c1C=Cc1cncc(-c2nn[nH]n2)c1	?	-12%
CNCC(=O)c1ccc(O)c(O)c1	16µM*	-15%
CNCC/C=C/c1cccnc1	-4%	-23%
C[C@@H](NCCCc1cccc(C(F)(F)F)c1)c1cccc2ccccc12	6.3µM*	16µM*
COc1ccc([C@]23Cc4ccccc4[C@H](O2)C2=C(CCCC2=O)O3)cc1	57%[8.59 µM]	-4%[8.59 µM]
CCOC(=O)NN=C1C[C@@H](O)[C@@H](O)[C@@H]2[C@H]3C(=O)N(c4cccc(Oc5ccccc5)c4)C(=O)[C@@H]3CC[C@@H]12	37%[8.59 µM]	-10%[8.59 µM]
O=S(=O)(NCCNC/C=C/c1ccc(Br)cc1)c1cccc2cnccc12	13µM*	-7%
CCCCCCCCNCCS(=O)(=O)NCc1ccccc1OC	?	-8%
CC(=O)OC1CCC23C(=O)OC45CCC(C6=CC(=O)OC6)C4(C)CCC2C5CCC3(O)C1 (centres undefined)	0.56µM*	1.3µM*
CC(C)CON=C1C[C@@H](O)[C@@H](O)[C@@H]2[C@H]3C(=O)N(Cc4ccc5c(c4)OCO5)C(=O)[C@@H]3CC[C@H]12	30%[8.59 µM]	20%[8.59 µM]
CN1CCC(=C2c3ccccc3CCc3sccc32)CC1	11µM*	22µM*!
CSCC[C@@H]1NC(=O)[C@@H]2CSCCS(=O)(=O)N2C1=O	28%	19%
COc1cc(OC)c(OC)cc1CN1CCCC(c2nc(C)ncc2-c2ccc(F)cc2)C1 (centres undefined)	11µM*	-13%
O=C(CCN1CCN(CCO)CC1)N1c2ccccc2Sc2ccc(C(F)(F)F)cc21	?	-15%
CC(CCN1CCCCc2nc(C)c(C)cc21)=NO[C@@H](C)CN1CCCCc2nc(C)c(C)cc21	6%[8.59 µM]	/
O=C(c1cccs1)N1C[C@H](O)[C@H](n2cc(C3CC3)nn2)C[C@@H]1c1ccccc1	-7%	-17%
FC(F)(F)c1cc(CO[C@H]2CCCN[C@H]2c2ccccc2)cc(C(F)(F)F)c1	10µM*	25µM*
CO[C@H](C1CCCCC1)[C@H](C)C=CCC(=O)OCCCc1ccccc1	5%[8.59 µM]	/
CC(=O)OC1CC[C@]2(C)C(CCC3C2CC[C@]2(C)C(C4=CC(=O)OC4)C(OC(C)=O)CC32O)C1 (some centres undefined)	0.71µM*	1.4µM*
CC(CCC(=O)OC[C@H]1O[C@H](C#Cc2ccccc2)C=C[C@H]1Oc1ccc(C)cc1)=NO[C@H](C)c1cn([C@H](CO)Cc2ccccc2)nn1	2%[8.59 µM]	/
Cc1cc(N)c2ccccc2[n+]1CCCCCCCCCC[n+]1c(C)cc(N)c2ccccc21	?	28µM*
COc1ccc(S(=O)(=O)N(CCO)c2ccccc2CN(C)C/C=C/c2ccc(Cl)cc2)cc1	8.9µM*	?
CCCN(C/C=C/I)C1CCc2cccc(O)c2C1 (centres undefined)	?	8%
